Test results: PubChem BioAssay (EPA / NIEHS)
Calls of active or inactive are those of the source. Rule for the calls: active = hit-call score of the fitted dose curve at least 0.9, where 1 is the maximum; inactive = score below 0.9.

Legend:
[1] = read-out: Thrombomodulin, THBD (gene 7056); experiment: BSK_CASM3C_Thrombomodulin: BioMAP Diversity Plus: CASM3C Assay for Thrombomodulin Biomarker Activity (AID 2283051); details: primary human coronary artery smooth muscle cells; actives raise or lower the signal;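 note: thrombomodulin protein level measured by ELISA 24 h after dosing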
[2] = read-out: Tissue Factor, F3 (gene 2152); experiment: BSK_CASM3C_TissueFactor: BioMAP Diversity Plus: CASM3C Assay for Tissue Factor Biomarker Activity (AID 2283052); details: primary human coronary artery smooth muscle cells; actives raise or lower the signal;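 note: cell surface tissue factor protein level read by ELISA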
[3] = read-out: Interferon-gamma inducible Protein 10 (IP10), CXCL10 (gene 3627); experiment: BSK_hDFCGF_IP10: BioMAP Diversity Plus: hDFCGF Assay for Interferon-gamma inducible Protein 10 (IP10) Biomarker Activity (AID 2283053); details: primary human foreskin fibroblasts; actives raise or lower the signal
Summary of the method: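 ELISA read-out of IP-10 (CXCL10) from primary human skin fibroblasts, 24 h after compound addition. Gain or loss of signal versus DMSO baseline, bidirectional curve fitting.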

[4] = read-out: Urokinase-type plasminogen activator receptor (uPAR), PLAUR (gene 5329); experiment: BSK_CASM3C_uPAR: BioMAP Diversity Plus: CASM3C Assay for Urokinase-type plasminogen activator receptor (uPAR) Biomarker Activity (AID 2283054); details: primary human coronary artery smooth muscle cells; actives raise or lower the signal;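 note: cell-surface uPAR protein level quantified by ELISA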
[5] = read-out: Vascular cell adhesion molecule 1 (VCAM1), VCAM1 (gene 7412); experiment: BSK_CASM3C_VCAM1: BioMAP Diversity Plus: CASM3C Assay for Vascular cell adhesion molecule 1 (VCAM1) Biomarker Activity (AID 2283055); details: primary human coronary artery smooth muscle cells; actives raise or lower the signal;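 note: VCAM-1 protein level quantified by ELISA on the cells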
[6] = read-out: Collagen III, COL3A1 (gene 1281); experiment: BSK_hDFCGF_CollagenIII: BioMAP Diversity Plus: hDFCGF Assay for Collagen III Biomarker Activity (AID 2283056); details: primary human foreskin fibroblasts; actives raise or lower the signal
Summary of the method: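 Human foreskin fibroblast primary cultures sampled 24 h after dosing; Collagen III quantified by ELISA. Signal fitted bidirectionally against DMSO baseline.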

[7] = read-out: Epidermal growth factor receptor (EGFR), EGFR (gene 1956); experiment: BSK_hDFCGF_EGFR: BioMAP Diversity Plus: hDFCGF Assay for Epidermal growth factor receptor (EGFR) Biomarker Activity (AID 2283057); details: primary human foreskin fibroblasts; actives raise or lower the signal
Summary of the method: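 ELISA readout of EGFR on human dermal fibroblasts (primary foreskin cells), 24 h post-dosing; bidirectional curve fit vs DMSO baseline, gain or loss of signal scored.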

[8] = read-out: Interleukin-8 (IL8), CXCL8 (gene 3576); experiment: BSK_hDFCGF_IL8: BioMAP Diversity Plus: hDFCGF Assay for Interleukin-8 (IL8) Biomarker Activity (AID 2283058); details: primary human foreskin fibroblasts; actives raise or lower the signal
Summary of the method: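 Primary human foreskin fibroblasts (hDFCGF system) dosed with chemical; IL-8 measured by ELISA 24 hours later. Bidirectional curve fitting relative to DMSO baseline; cytotoxicity tracked in parallel cultures by SRB total protein staining.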

[9] = BSK_hDFCGF_Proliferation: Cell Proliferation Assessment in the BioMAP Diversity Plus: hDFCGF Assay (AID 2283059); details: primary human foreskin fibroblasts;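 note: curves fitted for both rise and fall of signal versus DMSO baseline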
Summary of the method: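 Total protein read at 560 nm after 0.1% SRB staining of TCA-fixed human skin fibroblasts, […]. Activity is fitted in both directions relative to DMSO as baseline.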

[10] = read-out: Macrophage colony-stimulating factor (MCSF), CSF1 (gene 1435); experiment: BSK_hDFCGF_MCSF: BioMAP Diversity Plus: hDFCGF Assay for Macrophage colony-stimulating factor (MCSF) Biomarker Activity (AID 2283060); details: primary human foreskin fibroblasts; actives raise or lower the signal
Summary of the method: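 Human foreskin fibroblast primary cultures; M-CSF measured by ELISA 24 hours after chemical dosing. Bidirectional fitting relative to DMSO, with overt cytotoxicity tracked by parallel SRB total-protein staining (0.1% SRB, 10% TCA fixation, 560 nm).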

SMILES	outcome [1]	outcome [2]	outcome [3]	outcome [4]	outcome [5]	outcome [6]	outcome [7]	outcome [8]	outcome [9]	outcome [10]	AC50 [9]	AC50 [2]	AC50 [3]	AC50 [6]	AC50 [10]	AC50 [7]	AC50 [1]	AC50 [5]	AC50 [4]
CC(=O)[C@@]1(O)CC[C@H]2[C@@H]3CCC4=CC(=O)CC[C@]4(C)[C@H]3CC[C@@]21C	inactive	inactive	inactive	inactive	inactive	inactive	inactive	inactive	inactive	inactive	–	–	–	–	–	–	–	–	–
Cc1occc(=O)c1O	inactive	inactive	inactive	inactive	inactive	inactive	inactive	inactive	inactive	inactive	–	–	–	–	–	–	–	–	–
C#CC(O)C(CC)CCCC (centres undefined)	inactive	inactive	inactive	inactive	inactive	inactive	inactive	inactive	inactive	inactive	–	–	–	–	–	–	–	–	–
CCCCCCCCCCCCCCCCO	inactive	inactive	inactive	inactive	inactive	inactive	inactive	inactive	–	inactive	6.73 µM (active)	–	–	–	–	–	–	–	–
CS(=O)(=O)c1ccc([C@@H](C[C@H]2CCC(=O)C2)C(=O)Nc2cnccn2)cc1Cl	inactive	inactive	inactive	inactive	inactive	inactive	inactive	inactive	inactive	inactive	–	–	–	–	–	–	–	–	–
CSc1ccc(Oc2ccc(S(N)(=O)=O)cc2CN(C)C)cc1C	inactive	inactive	inactive	inactive	inactive	inactive	inactive	inactive	–	inactive	20 µM (active)	–	–	–	–	–	–	–	–
C/C=C/C=C/C(=O)O	inactive	inactive	inactive	inactive	inactive	inactive	inactive	inactive	inactive	inactive	–	–	–	–	–	–	–	–	–
O=C(NS(=O)(=O)/C=C/c1cccs1)c1ccc(F)cc1Br	inactive	–	–	inactive	inactive	inactive	inactive	inactive	–	inactive	6.17 µM (active)	0.061 µM (active)	30.9 µM (active)	–	–	–	–	–	–
O=C1c2c(O)cccc2Cc2cccc(O)c21	inactive	inactive	–	inactive	inactive	–	inactive	inactive	inactive	–	–	–	17.1 µM (active)	30.7 µM (active)	17.1 µM (active)	–	–	–	–
O=C1OC(c2ccc(O)cc2)(c2ccc(O)cc2)c2ccccc21	inactive	inactive	inactive	inactive	inactive	–	–	inactive	–	inactive	28 µM (active)	–	–	30.2 µM (active)	–	20 µM (active)	–	–	–
CC1(C)C(=O)NC(=O)N1CO	inactive	inactive	inactive	inactive	inactive	inactive	inactive	inactive	inactive	inactive	–	–	–	–	–	–	–	–	–
Oc1ccccc1O	–	inactive	–	inactive	–	–	inactive	inactive	–	–	12 µM (active)	–	14.1 µM (active)	10.2 µM (active)	13.3 µM (active)	–	11 µM (active)	5.64 µM (active)	–
O=[Si]=O	inactive	inactive	inactive	inactive	inactive	inactive	inactive	inactive	inactive	inactive	–	–	–	–	–	–	–	–	–
CC(=O)OCC(COC(C)=O)OC(C)=O	inactive	inactive	inactive	inactive	inactive	inactive	inactive	inactive	inactive	inactive	–	–	–	–	–	–	–	–	–
CC(=O)O	inactive	inactive	inactive	inactive	inactive	inactive	inactive	inactive	–	inactive	31.2 µM (active)	–	–	–	–	–	–	–	–
O=Cc1ccccc1C=O	inactive	inactive	inactive	inactive	inactive	inactive	inactive	inactive	inactive	inactive	–	–	–	–	–	–	–	–	–
CO[C@@H]1COCC[C@@H]1N[C@@H]1CC[C@@](C(=O)N2CCc3ncc(C(F)(F)F)cc3C2)(C(C)C)C1	inactive	inactive	inactive	inactive	inactive	inactive	inactive	inactive	inactive	inactive	–	–	–	–	–	–	–	–	–
CC(C)(C)c1ccccc1	inactive	inactive	inactive	inactive	inactive	inactive	inactive	inactive	inactive	inactive	–	–	–	–	–	–	–	–	–
CN(C)C(=O)NC1(c2ccccc2)CCN(CCC[C@]2(c3ccc(Cl)c(Cl)c3)CCCN(C(=O)c3ccccc3)C2)CC1	inactive	inactive	inactive	inactive	inactive	inactive	inactive	inactive	–	inactive	6.29 µM (active)	–	–	–	–	–	–	–	–
CC(=O)O[C@]1(C(C)=O)CC[C@H]2[C@@H]3C=C(Cl)C4=CC(=O)[C@@H]5C[C@@H]5[C@]4(C)[C@H]3CC[C@@]21C	inactive	inactive	inactive	inactive	inactive	–	inactive	inactive	–	–	17 µM (active)	–	–	27 µM (active)	–	–	–	–	–
CC(N)=O	inactive	inactive	inactive	inactive	inactive	inactive	inactive	inactive	inactive	inactive	–	–	–	–	–	–	–	–	–
CC(C)c1cccc(C(C)C)c1	inactive	inactive	inactive	inactive	inactive	inactive	inactive	inactive	inactive	inactive	–	–	–	–	–	–	–	–	–
OCC(CO)n1cnc(-c2ccc(F)cc2)c1-c1ccnc(Oc2ccccc2)n1	inactive	inactive	inactive	inactive	–	inactive	inactive	inactive	inactive	–	–	–	–	–	0.148 µM (active)	–	–	2.33 µM (active)	–
CC(C)OC(=O)C(C)(C)Oc1ccc(C(=O)c2ccc(Cl)cc2)cc1	–	inactive	–	–	–	–	inactive	inactive	–	inactive	26.4 µM (active)	–	12.9 µM (active)	8.9 µM (active)	–	–	11 µM (active)	5 µM (active)	5.38 µM (active)
NCCOCCOCCN	inactive	inactive	inactive	inactive	inactive	inactive	inactive	inactive	–	inactive	14.6 µM (active)	–	–	–	–	–	–	–	–
CN(C)CCCN(C)CCCN(C)C	inactive	inactive	inactive	inactive	inactive	inactive	inactive	inactive	inactive	inactive	–	–	–	–	–	–	–	–	–
O=C(O)CN(CC(=O)O)CC(=O)O	inactive	inactive	inactive	inactive	inactive	inactive	inactive	inactive	inactive	inactive	–	–	–	–	–	–	–	–	–
CCCCCCC(CCCCCCCCCCC(=O)OCC(COC(C)=O)OC(C)=O)OC(C)=O (centres undefined)	inactive	inactive	inactive	inactive	inactive	–	inactive	inactive	–	inactive	3.11 µM (active)	–	–	2.73 µM (active)	–	–	–	–	–
